# In a collection of fitness landscapes (doi:10.1126/science.1257360):
# Over roughly 140,000 sequences, “enrichment ratio after two sorts for PhoP signalling” has its median near 0; the highest 2% begin near 11. This excerpt belongs to a sample that is enriched for the highest values.
# B1: PhoQ; a variant is named by its letters at X, in order, P23837 (parent)
# chain: MKKLLRLFFPLSLRVRFLLATAAVVLVLSLAYGMVALIGYSVSFDKTTFRLLRGESNLFYTLAKWENNKLHVELPENIDKQSPTMTLIYDENGQLLWAQRDVPWLMKMIQPDWLKSNGFHEIEADVNDTSLLLSGDHSIQQQLQEVREDDDDAEMTHSVAVNVYPATSRMPKLTIVVVDTIPVELKSSYMVWSWFIYVLSANLLLVIPLLWVAAWWSLRPIEALAKEVRELEEHNRELLNPATTRELTSLVRNLNRLLKSERERYDKYRTTLTDLTHSLKTPLXXLQXXLRSLRSEKMSVSDAEPVMLEQISRISQQIGYYLHRASMRGGTLLSRELHPVAPLLDNLTSALNKVYQRKGVNISLDISPEISFVGEQNDFVEVMGNVLDNACKYCLEFVEISARQTDEHLYIVVEDDGPGIPLSKREVIFDRGQRVDTLRPGQGVGLAVAREITEQYEGKIVAGESMLGGARMEVIFGRQHSAPKDE
# Variants of: B1
# Test: enrichment ratio after two sorts for PhoP signalling (ratio (wild type AVST 3.29)); higher = more functional
# Details: with PhoP (E. coli)
row,Variant,enrichment ratio
1,FDLI,≤ 0.25
2,ADLT,11.3
3,WYQF,≤ 0.25
4,EELG,≤ 0.25
5,IKSA,≤ 0.25
6,AVVT,0.37
7,QMRR,≤ 0.25
8,ILWV,≤ 0.25
9,GWVK,≤ 0.25
10,ANDK,≤ 0.25
11,AYLI,0.332
12,ANLI,23.1
13,PDDN,≤ 0.25
14,VNIK,≤ 0.25
15,TWLY,≤ 0.25
16,IICF,0.792
17,TICS,13
18,TICI,2.26
19,TICL,1.53
20,TICA,12.3
21,TICE,≤ 0.25
22,TICV,6.14
23,IKEC,≤ 0.25
24,LHYP,≤ 0.25
25,KVDK,≤ 0.25
26,GIFC,≤ 0.25

row,Variant,enrichment ratio
1,TNSC,17.3
2,TNSI,15.8
3,TNSR,≤ 0.25
4,TNSK,≤ 0.25
5,TNCA,8.8
6,MNSC,≤ 0.25
7,GISC,11.8
8,MNSS,0.46
9,TNSS,13.1
10,LNSS,≤ 0.25
11,GITC,8.58
12,IKVK,≤ 0.25
13,LLGD,≤ 0.25
14,MVLD,≤ 0.25
15,RQIY,≤ 0.25
16,GQSC,≤ 0.25
17,GTSC,≤ 0.25
18,GNSC,12.1
19,WNPE,≤ 0.25
20,EPTS,≤ 0.25
21,SQPA,≤ 0.25
22,HECT,26.3
23,HELT,≤ 0.25
24,VECT,12
25,IECT,16.6
26,YWCT,≤ 0.25

row,Variant,enrichment ratio
1,TCCT,7.4
2,EECT,≤ 0.25
3,QECT,6.99
4,NECT,14.1
5,HEAT,≤ 0.25
6,VFCT,≤ 0.25
7,IQCT,≤ 0.25
8,REDM,≤ 0.25
9,DVPV,≤ 0.25
10,MSTY,2.56
11,SPFN,≤ 0.25
12,ACHR,≤ 0.25
13,MCHQ,≤ 0.25
14,FMEW,≤ 0.25
15,ERFY,≤ 0.25
16,LRPR,≤ 0.25
17,LISC,≤ 0.25
18,HMCL,2.41
19,SRMT,0.372
20,KYMT,≤ 0.25
21,SWMT,≤ 0.25
22,STMT,16.6
23,SPLT,≤ 0.25
24,STLT,12.3
25,SEMT,20
26,SIMT,7.68

row,Variant,enrichment ratio
1,STLA,10.9
2,SLMT,≤ 0.25
3,QEMT,5.12
4,SQMT,22.7
5,INDV,≤ 0.25
6,LNTQ,≤ 0.25
7,PDCH,≤ 0.25
8,PGNF,≤ 0.25
9,DWKT,≤ 0.25
10,EFCG,≤ 0.25
11,KSIH,≤ 0.25
12,KPAG,≤ 0.25
13,LQSG,≤ 0.25
14,EPRQ,≤ 0.25
15,TQPT,≤ 0.25
16,WMMI,≤ 0.25
17,IPNH,≤ 0.25
18,PVYK,≤ 0.25
19,KAQM,≤ 0.25
20,SGQM,14.7
21,RGQM,≤ 0.25
22,DWQM,≤ 0.25
23,LAQM,≤ 0.25
24,TQQM,17.5
25,SGQK,≤ 0.25
26,SMQM,20.4

row,Variant,enrichment ratio
1,FQQM,≤ 0.25
2,SMRM,≤ 0.25
3,TLQM,15.4
4,SMGM,5.78
5,IDFL,≤ 0.25
6,SWLW,≤ 0.25
7,FYKC,≤ 0.25
8,FEKG,≤ 0.25
9,DDSK,≤ 0.25
10,RTPK,≤ 0.25
11,TQKM,≤ 0.25
12,MGAV,5.2
13,YTQM,≤ 0.25
14,SCQM,30.8
15,SRQM,≤ 0.25
16,KSQM,≤ 0.25
17,TTQM,12.5
18,FSQM,≤ 0.25
19,LTQM,≤ 0.25
20,STQM,12.8
21,SPQM,≤ 0.25
22,TSQM,24
23,FCQM,≤ 0.25
24,KYQM,≤ 0.25
25,RPSF,≤ 0.25
26,GPMM,≤ 0.25

row,Variant,enrichment ratio
1,AHKW,≤ 0.25
2,PCPS,≤ 0.25
3,AQDI,≤ 0.25
4,SAQM,8.97
5,SQQM,15.9
6,SLQM,7.14
7,HIPP,≤ 0.25
8,TDCL,1.96
9,KHNK,≤ 0.25
10,YPTR,≤ 0.25
11,YCAA,≤ 0.25
12,QGSN,20.2
13,FVSN,≤ 0.25
14,KASG,≤ 0.25
15,QASG,17.4
16,FFSN,≤ 0.25
17,NASN,≤ 0.25
18,QASN,11.4
19,QRSG,≤ 0.25
20,QRSN,≤ 0.25
21,GMMP,≤ 0.25
22,DWWS,≤ 0.25
23,RCNY,≤ 0.25
